According to PubChem BioAssay (NCATS):
Results filed as inconclusive are left out. Calls of active or inactive are those of the source. Unless noted, calls follow the shape of the dose curve; as a rule, active = well fitted curve in the direction sought with a large enough effect; inconclusive = small, poorly fitted or top-dose-only effect, or another doubt; inactive = no such curve, though single readings can be large; an effect the other way counts as inactive or inconclusive.

What was measured:
[1] = qHTS for Inhibitors of Plasmodium falciparum (DD2) proliferation (AID 504314);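 also: parasite DNA measured by SYBR Green fluorescence after red cell lysis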; settings: P. falciparum Dd2 in erythrocytes, SYBR Green growth, 72 h; series mostly up to 6.11 µM
In short: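 Quantitative HTS growth inhibition: SYBR Green I binding to parasite DNA after 72 h drug exposure of infected erythrocytes (0.3% parasitemia, 2.5% hematocrit). Signals normalized per plate to inhibitor and vehicle wells.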

[2] = qHTS for Inhibitors of Plasmodium falciparum (GB4) proliferation (AID 504315); also: nearly all actives have a fitted effect of over 50% in size; settings: P. falciparum GB4 in erythrocytes, SYBR Green DNA, 72 h; series mostly up to 6.7 µM
In short: (§1)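 Erythrocytes infected with P. falciparum line (0.3% parasitemia, 2.5% hematocrit final) incubated with compounds 72 h at 37 °C, 5% CO2; SYBR Green lysis buffer added, fluorescence read next day. Normalized to 0.29 uM artemisinin and DMSO.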

[3] = qHTS for Inhibitors of Plasmodium falciparum (7G8) proliferation (AID 504316); also: nearly all actives have a fitted effect of over 65% in size; settings: P. falciparum 7G8 in erythrocytes, SYBR Green DNA, 72 h; series mostly up to 6.7 µM
In short: as §1

[4] = qHTS for Inhibitors of Plasmodium falciparum (HB3) proliferation (AID 504318); also: nearly all actives have a fitted effect of over 60% in size; settings: P. falciparum HB3 in erythrocytes, SYBR Green DNA, 72 h; series mostly up to 7.21 µM
In short: as §1

[5] = qHTS for Inhibitors of Plasmodium falciparum (CP250) proliferation (AID 504320); settings: P. falciparum CP250 in erythrocytes, SYBR Green DNA, 72 h; series mostly up to 6.7 µM
In short: as §1

[6] = molecular target: Atrial natriuretic peptide receptor 1 (Homo sapiens) (UniProt P16066); assay: Natriuretic polypeptide receptor (hNpr1) antagonism - Pilot CMLD screen (AID 1347052; calls by dose curve;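 also: HEK293 cells with hNpr1 stimulated by hNppA peptide at 0.1 nM; cGMP level read as GloSensor luciferase luminescence after agonist stimulation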); settings: HEK293 hNpr1 GloSensor cGMP luminescence, ANP-stimulated; series mostly up to 9.22 µM
Chain of Atrial natriuretic peptide receptor 1 (Homo sapiens) (P16066 whole entry, looked up): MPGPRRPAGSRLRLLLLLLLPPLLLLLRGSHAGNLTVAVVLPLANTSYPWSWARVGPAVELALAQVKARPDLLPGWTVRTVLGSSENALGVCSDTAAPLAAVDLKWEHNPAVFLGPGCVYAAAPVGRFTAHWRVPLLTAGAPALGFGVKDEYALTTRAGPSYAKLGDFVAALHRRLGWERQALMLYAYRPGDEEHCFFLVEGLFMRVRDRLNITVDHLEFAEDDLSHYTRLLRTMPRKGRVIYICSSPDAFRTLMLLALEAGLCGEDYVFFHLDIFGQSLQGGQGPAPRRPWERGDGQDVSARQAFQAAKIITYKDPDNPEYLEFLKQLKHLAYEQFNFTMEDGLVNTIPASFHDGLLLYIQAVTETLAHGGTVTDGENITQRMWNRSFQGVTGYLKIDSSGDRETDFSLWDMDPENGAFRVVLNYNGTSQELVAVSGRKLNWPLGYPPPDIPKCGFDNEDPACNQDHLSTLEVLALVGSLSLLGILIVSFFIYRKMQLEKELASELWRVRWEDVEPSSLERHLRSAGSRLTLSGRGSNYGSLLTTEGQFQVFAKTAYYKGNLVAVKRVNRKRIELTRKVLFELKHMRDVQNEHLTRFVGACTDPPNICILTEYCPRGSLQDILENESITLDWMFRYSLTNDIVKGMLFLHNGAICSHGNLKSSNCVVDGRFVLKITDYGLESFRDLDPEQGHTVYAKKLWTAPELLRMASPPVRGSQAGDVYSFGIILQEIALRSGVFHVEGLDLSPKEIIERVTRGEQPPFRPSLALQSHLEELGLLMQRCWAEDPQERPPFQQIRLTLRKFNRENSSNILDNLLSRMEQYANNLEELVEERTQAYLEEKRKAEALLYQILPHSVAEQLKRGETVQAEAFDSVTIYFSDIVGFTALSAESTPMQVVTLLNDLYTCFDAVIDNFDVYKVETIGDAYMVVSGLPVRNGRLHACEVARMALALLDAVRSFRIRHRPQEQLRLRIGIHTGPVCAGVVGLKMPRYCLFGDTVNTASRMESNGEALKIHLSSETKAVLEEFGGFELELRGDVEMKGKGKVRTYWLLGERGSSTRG

Measured: Potency

CCOC(=O)C1=CN(CCNC(=O)OC(C)(C)C)C(=O)NC1c1ccccc1 (stereo not given)
inactive: all assays above

COCC=CC1=CC2=CC(=O)C(C)(OC(=O)c3cnc4ccccc4n3)C(=O)C2=CN1CC1CC1 (stereo not given)
inactive: all assays above

COc1ccc2c(c1)O[C@@H](c1cccc(C(F)(F)F)c1)[C@H](O)C2=O
inactive: all assays above

CC(=O)OC[C@H]1O[C@H](C#CC2=CCCCC2)C=C[C@H]1OC(C)=O
inactive: all assays above

C=CCOC(=O)N[C@H](C(C(=O)OC)=C(C)NCc1ccccc1)c1ccc(Br)cc1
inactive: all assays above

C=C=CCCN1C(=O)NC(c2ccccc2)C(C(=O)OC)=C1C (stereo not given)
inactive: all assays above

C=CCOC(=O)N[C@H](C(C(=O)OC)=C(C)NCc1ccccc1)c1cccc(OC)c1
inactive: all assays above

C=CC[C@](C)(Nc1ccc(OC)cc1)C(=O)OCC
inactive: all assays above

COc1cccc([C@@H]2Oc3ccc(Br)cc3C[C@@H]2OC(=O)N[S+](=O)([O-])c2ccc(C)cc2)c1
inactive: all assays above

C=CCOC(=O)N[C@H](c1ccccc1)C(C(C)=O)C(C)=O
inactive: all assays above

CCC(=O)C[C@@H](NC(=O)OC)c1ccccc1
inactive: all assays above

C=CCOC(=O)N[C@H](C(C(=O)OC)=C(C)NCc1ccccc1)c1ccc2c(c1)OCO2
inactive: all assays above

C=CCOC(=O)[C@H](O)[C@@H](O)C(=O)OCC=C
inactive: all assays above

COCC(=O)C(C(=O)OC)[C@H](CCc1ccccc1)NC(=O)OC (stereo not given in full)
inactive: all assays above

CCCCC1=CC2=C(c3ccco3)C(=O)C(C)(OC(=O)c3ccc(OC)cc3)C(=O)C2=CN1Cc1ccccc1 (stereo not given)
inactive: all assays above
